Assay [1] has as its target Atrial natriuretic peptide receptor 1 (Homo sapiens) (UniProt P16066). Briefly: Natriuretic polypeptide receptor (hNpr1) antagonism - Pilot screen (AID 1347049; calls by dose curve;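 note: agonist-evoked cGMP luminescence read 20 min after hNppA addition; series mostly up to about 58 µM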). The gist of the method: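 HEK293 cells co-expressing hNpr1 and the GloSensor pGS-40F cGMP luciferase sensor were preloaded with 2% GloSensor reagent for 2 h. Compounds were added for 30 min at room temperature, then cells were stimulated with 0.1 nM hNppA for 20 min before luminescence readout.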

Assay [2] concerns the target Atrial natriuretic peptide receptor 2 (Homo sapiens) (UniProt P20594). Briefly: Natriuretic polypeptide receptor (hNpr2) antagonism - Pilot subtype selectivity assay (AID 1347050; calls by dose curve; note: potency is the fitted concentration of half-maximal effect). The gist of the method:
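cGMP-sensor HEK293/hNpr2 cells; 2% GloSensor reagent 2 h RT; compounds 30 min; baseline luminescence read; 1 nM hNppC agonist 20 min RT; final luminescence read by CCD camera. Antagonism = reduced post-agonist signal.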

Assay [3] in a line: NS1 protein of Zika virus - qHTS assay to identify small molecule inhibitors in human HEK 293 cells (AID 1347053). Note: series mostly up to about 46 µM; nearly all actives have a fitted effect of over 55% in size. An outline of the steps: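 Inhibition of NS1 expression was scored in HEK 293 cells given compound 1 h ahead of MR766 virus (MOI = 0.5). Following 24 h at 37 C, two anti-NS1 antibodies generated a TR-FRET signal, scaled between uninfected and infected controls.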
For orientation: qHTS replaces the single test concentration by a dilution series.

The target in assay [4] is T1, Tyrosine-protein phosphatase non-receptor type substrate 1 (Homo sapiens) + Leukocyte surface antigen CD47 (Homo sapiens) (UniProt P78324+Q08722). Nature of the assay: CD47-SIRPalpha protein protein interaction - LANCE assay qHTS validation (AID 1347057; active = well fitted curve in the direction sought with a large enough effect in the signal ratio, with a control signal flat, not every such curve was filed as active; the % refers to the signal ratio; note: series mostly up to about 38 µM). The gist of the method:
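First, His-tagged CD47 and Eu-labelled anti-His antibody met the compound for 30 min; next, site-specifically biotinylated SIRPalpha was added for 30 min; finally streptavidin-APC was added before reading the TR-FRET ratio.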

Assay [5] addresses T1, Tyrosine-protein phosphatase non-receptor type substrate 1 (Homo sapiens) + Leukocyte surface antigen CD47 (Homo sapiens). Briefly: CD47-SIRPalpha protein protein interaction - Alpha assay qHTS validation (AID 1347059).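 Note: bead proximity luminescence from CD47 binding SIRPalpha after compound preincubation with SIRPalpha.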 The gist of the method:
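Soluble extracellular domains: Avi-tag biotinylated SIRPalpha (25 nM) preincubated 30 min RT with compound, then 6His-CD47 (12.5 nM) 30 min; Ni-NTA acceptor and streptavidin donor beads (10 ug/mL) 30 min, AlphaScreen read. PBS pH 7.4, 0.05% IGEPAL.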

For assay [6], the target named is Parathyroid hormone/parathyroid hormone-related peptide receptor (Homo sapiens) (UniProt Q03431). Briefly: qHTS for PTHR1 Agonists: Optimization Screen against the NCGC LOPAC library (AID 1347079).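 Note: GloSensor cAMP luminescence in HEK-293 GP2 cells expressing human PTHR1 with IBMX.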 An outline of the steps: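 Compounds were tested across a qHTS titration. PTHR1-expressing GP2 cells report cAMP rises via GloSensor luminescence after 1 hr compound exposure at 37C with IBMX present.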
Sequence of Parathyroid hormone/parathyroid hormone-related peptide receptor (Homo sapiens) (Q03431 whole entry, looked up): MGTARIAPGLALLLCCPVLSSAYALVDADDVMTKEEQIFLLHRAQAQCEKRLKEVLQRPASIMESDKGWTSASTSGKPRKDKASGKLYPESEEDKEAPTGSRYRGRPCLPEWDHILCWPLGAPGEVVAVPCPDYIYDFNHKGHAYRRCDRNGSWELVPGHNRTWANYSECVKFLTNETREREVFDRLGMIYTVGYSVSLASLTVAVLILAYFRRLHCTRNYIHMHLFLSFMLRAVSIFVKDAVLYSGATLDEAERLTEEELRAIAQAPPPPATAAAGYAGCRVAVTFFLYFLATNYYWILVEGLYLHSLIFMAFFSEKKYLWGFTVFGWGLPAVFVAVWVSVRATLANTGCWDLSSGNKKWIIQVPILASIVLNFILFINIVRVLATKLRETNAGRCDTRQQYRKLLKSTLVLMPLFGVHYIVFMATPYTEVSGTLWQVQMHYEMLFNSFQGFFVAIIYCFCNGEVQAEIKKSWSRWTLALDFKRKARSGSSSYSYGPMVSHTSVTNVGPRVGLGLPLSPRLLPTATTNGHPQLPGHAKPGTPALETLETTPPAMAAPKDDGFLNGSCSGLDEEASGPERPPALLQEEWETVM

Assay [7] in a line: qHTS of pediatric cancer cell lines to identify multiple opportunities for drug repurposing: Primary screen for TC32 cells (AID 1347089). Note: nearly all actives have a fitted effect of over 60% in size. The gist of the method: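 In the primary qHTS, MIPE compounds were tested at 11 concentrations (0.78 nM to 46 µM) and NPC compounds at 8 (0.59 nM to 46 µM) on TC32 cells for 48 h. CellTiter-Glo luminescence gave viability.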
Assay [8] in a line: qHTS of pediatric cancer cell lines to identify multiple opportunities for drug repurposing: Primary screen for SJ-GBM2 cells (AID 1347091). An outline of the steps: (§1)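 Eight- or eleven-point concentration series, 48 h treatment at 37 degrees C in growth media; readout CellTiter-Glo luminescence. Potency and efficacy were taken from the concentration-response curves.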
Assay [9] is described as follows: qHTS of pediatric cancer cell lines to identify multiple opportunities for drug repurposing: Primary screen for A673 cells (AID 1347092). Note: nearly all actives have a fitted effect of over 45% in size. An outline of the steps: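 48 h compound exposure, A673, 500-1,000 cells/well, 37 degrees C/5% CO2. MIPE: 11-point, 0.78 nM-46 µM; NPC: 8-point, 0.59 nM-46 µM (final). Readout CellTiter-Glo luminescence after 15 min RT.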
Assay [10] in a line: qHTS of pediatric cancer cell lines to identify multiple opportunities for drug repurposing: Primary screen for SK-N-MC cells (AID 1347093). Note: series mostly up to about 46 µM. An outline of the steps:
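Metabolically active cells were quantified by ATP-dependent luminescence (CellTiter-Glo, 15 min at room temperature) following 48 h treatment. Cells had been plated at 500-1,000 per well and settled for 5 h beforehand.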

Assay [11] in a line: qHTS of pediatric cancer cell lines to identify multiple opportunities for drug repurposing: Primary screen for BT-37 cells (AID 1347094). Note: series mostly up to about 57 µM. An outline of the steps: (§2)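 Plated cells (500-1,000 per well, growth media) were allowed to settle for 5 hours, treated with compound dilutions for 48 hours, then lysed with CellTiter-Glo for 15 min at room temperature before luminescence reading.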

Assay [12] in a line: qHTS of pediatric cancer cell lines to identify multiple opportunities for drug repurposing: Primary screen for NB-EBc1 cells (AID 1347095). An outline of the steps: as §2
A short description of assay [13]: qHTS of pediatric cancer cell lines to identify multiple opportunities for drug repurposing: Primary screen for U-2 OS cells (AID 1347096). Note: nearly all actives have a fitted effect of over 50% in size. An outline of the steps: (§3)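 Cells (500-1,000/well) in growth media were settled 5 h at 37 degrees C, then given compounds for 48 h. Viability was read as CellTiter-Glo luminescence. Primary runs used MIPE at 11 points (0.78 nM-46 µM) and NPC at 8 points (0.59 nM-46 µM); follow-ups used 11 points.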

Assay [14] in a line: qHTS of pediatric cancer cell lines to identify multiple opportunities for drug repurposing: Primary screen for Saos-2 cells (AID 1347097). Note: nearly all actives have a fitted effect of over 40% in size. An outline of the steps: as §2
Assay [15] can be described thus: qHTS of pediatric cancer cell lines to identify multiple opportunities for drug repurposing: Primary screen for NB1643 cells (AID 1347099). Note: nearly all actives have a fitted effect of over 50% in size. An outline of the steps:
as §2

Assay [16] is described as follows: qHTS of pediatric cancer cell lines to identify multiple opportunities for drug repurposing: Primary screen for LAN-5 cells (AID 1347100). The gist of the method: as §3
A short description of assay [17]: qHTS of pediatric cancer cell lines to identify multiple opportunities for drug repurposing: Primary screen for BT-12 cells (AID 1347101). Note: nearly all actives have a fitted effect of over 25% in size. The gist of the method: (§4)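 Cells (500-1,000/well) rested 5 h, then received compounds for 48 h; metabolically active cells were measured by CellTiter-Glo luminescence. Final concentrations spanned up to 46 µM (MIPE, 11-point) or 0.59 nM-46 µM (NPC, 8-point) in primary screens, 11-point in follow-ups.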

Assay [18] concerns the target T1, Tyrosine-protein phosphatase non-receptor type substrate 1 (Homo sapiens) + Leukocyte surface antigen CD47 (Homo sapiens). Briefly: CD47-SIRPalpha protein protein interaction - HTRF assay qHTS validation (AID 1347058; active = well fitted curve in the direction sought with a large enough effect in the signal ratio, not every such curve was filed as active; the % refers to the signal ratio; note: series mostly up to about 38 µM). The gist of the method:
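TR-FRET read (Ch1/Ch2 ratio) of soluble extracellular CD47 and Avi-biotinylated SIRPalpha domains in PBS pH 7.4 with 0.05% IGEPAL; 7-point compound titration. Sequential 30 min room-temperature steps; non-biotinylated SIRPalpha as control inhibitor.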
(In general: Time-resolved FRET reads energy transfer from a long-lived donor to a nearby acceptor.)

The nature of assay [19]: qHTS of pediatric cancer cell lines to identify multiple opportunities for drug repurposing: Primary screen for DAOY cells (AID 1347090). Note: series mostly up to about 46 µM; nearly all actives have a fitted effect of over 55% in size. The gist of the method:
as §1

Assay [20] can be described thus: qHTS of pediatric cancer cell lines to identify multiple opportunities for drug repurposing: Primary screen for SK-N-SH cells (AID 1347098).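 Note: DMSO served as neutral control and bortezomib at 2.3 µM as positive control; nearly all actives have a fitted effect of over 65% in size.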 The gist of the method:
as §4

Among the data in PubChem BioAssay (NCATS) are outcome and Potency values, retold here.

Values without a mark were called inactive. Inconclusive results are not listed. The source made the active and inactive calls. Unless noted, calls come from the whole dose curve; as a rule, active = well fitted curve in the direction sought with a large enough effect; inconclusive = small, poorly fitted or top-dose-only effect, or another doubt; inactive = no such curve, though single readings can be large; an effect the other way counts as inactive or inconclusive.

T1 sequence (P78324 whole entry, looked up): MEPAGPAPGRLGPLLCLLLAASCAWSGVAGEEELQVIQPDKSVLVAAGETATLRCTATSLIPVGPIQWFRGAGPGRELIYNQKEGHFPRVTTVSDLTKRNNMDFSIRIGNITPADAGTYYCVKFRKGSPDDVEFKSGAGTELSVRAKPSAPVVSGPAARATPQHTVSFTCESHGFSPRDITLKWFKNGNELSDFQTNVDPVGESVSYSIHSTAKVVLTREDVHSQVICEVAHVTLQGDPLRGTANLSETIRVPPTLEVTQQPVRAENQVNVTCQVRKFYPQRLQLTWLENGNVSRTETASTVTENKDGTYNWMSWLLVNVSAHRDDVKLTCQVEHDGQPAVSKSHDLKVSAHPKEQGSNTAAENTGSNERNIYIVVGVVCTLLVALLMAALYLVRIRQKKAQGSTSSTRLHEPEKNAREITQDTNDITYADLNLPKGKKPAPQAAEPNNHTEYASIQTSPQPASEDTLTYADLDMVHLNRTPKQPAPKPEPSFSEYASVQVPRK
T1 sequence (Q08722 whole entry, looked up): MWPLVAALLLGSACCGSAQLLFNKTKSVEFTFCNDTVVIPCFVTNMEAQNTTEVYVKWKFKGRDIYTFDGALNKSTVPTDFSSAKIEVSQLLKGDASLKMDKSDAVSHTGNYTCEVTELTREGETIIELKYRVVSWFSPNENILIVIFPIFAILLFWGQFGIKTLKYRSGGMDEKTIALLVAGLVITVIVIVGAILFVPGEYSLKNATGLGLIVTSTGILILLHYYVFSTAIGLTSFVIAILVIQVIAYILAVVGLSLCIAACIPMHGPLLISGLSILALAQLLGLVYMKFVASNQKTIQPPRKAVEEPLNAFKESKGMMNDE
Sequence of Atrial natriuretic peptide receptor 1 (Homo sapiens) (P16066 whole entry, looked up): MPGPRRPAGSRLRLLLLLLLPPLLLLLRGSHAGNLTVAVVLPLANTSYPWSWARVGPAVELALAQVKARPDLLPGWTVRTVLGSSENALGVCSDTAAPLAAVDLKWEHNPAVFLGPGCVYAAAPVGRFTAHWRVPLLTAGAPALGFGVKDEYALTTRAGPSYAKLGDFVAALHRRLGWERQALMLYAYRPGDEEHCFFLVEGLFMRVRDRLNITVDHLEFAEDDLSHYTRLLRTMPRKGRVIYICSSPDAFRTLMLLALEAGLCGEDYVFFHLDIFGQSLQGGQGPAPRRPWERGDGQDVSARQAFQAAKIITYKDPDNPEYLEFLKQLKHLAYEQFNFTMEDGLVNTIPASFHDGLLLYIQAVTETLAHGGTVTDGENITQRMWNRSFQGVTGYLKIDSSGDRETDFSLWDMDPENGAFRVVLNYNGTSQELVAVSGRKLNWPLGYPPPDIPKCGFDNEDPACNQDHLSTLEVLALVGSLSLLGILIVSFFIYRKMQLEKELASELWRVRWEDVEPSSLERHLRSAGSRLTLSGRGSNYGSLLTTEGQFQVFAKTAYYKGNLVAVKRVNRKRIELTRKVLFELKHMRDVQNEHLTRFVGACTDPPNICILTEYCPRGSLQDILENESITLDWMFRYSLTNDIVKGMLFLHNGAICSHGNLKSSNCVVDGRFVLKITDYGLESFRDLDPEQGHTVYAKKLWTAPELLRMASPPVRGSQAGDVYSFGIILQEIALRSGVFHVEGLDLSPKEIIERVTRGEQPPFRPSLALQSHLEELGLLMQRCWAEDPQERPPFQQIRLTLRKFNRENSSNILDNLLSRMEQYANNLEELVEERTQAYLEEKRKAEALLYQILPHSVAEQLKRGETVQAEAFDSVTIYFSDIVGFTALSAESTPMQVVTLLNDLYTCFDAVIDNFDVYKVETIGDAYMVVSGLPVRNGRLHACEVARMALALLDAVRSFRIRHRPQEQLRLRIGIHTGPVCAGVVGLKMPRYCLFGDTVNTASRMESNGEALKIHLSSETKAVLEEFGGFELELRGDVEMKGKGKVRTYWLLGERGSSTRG
Sequence of Atrial natriuretic peptide receptor 2 (Homo sapiens) (P20594 whole entry, looked up): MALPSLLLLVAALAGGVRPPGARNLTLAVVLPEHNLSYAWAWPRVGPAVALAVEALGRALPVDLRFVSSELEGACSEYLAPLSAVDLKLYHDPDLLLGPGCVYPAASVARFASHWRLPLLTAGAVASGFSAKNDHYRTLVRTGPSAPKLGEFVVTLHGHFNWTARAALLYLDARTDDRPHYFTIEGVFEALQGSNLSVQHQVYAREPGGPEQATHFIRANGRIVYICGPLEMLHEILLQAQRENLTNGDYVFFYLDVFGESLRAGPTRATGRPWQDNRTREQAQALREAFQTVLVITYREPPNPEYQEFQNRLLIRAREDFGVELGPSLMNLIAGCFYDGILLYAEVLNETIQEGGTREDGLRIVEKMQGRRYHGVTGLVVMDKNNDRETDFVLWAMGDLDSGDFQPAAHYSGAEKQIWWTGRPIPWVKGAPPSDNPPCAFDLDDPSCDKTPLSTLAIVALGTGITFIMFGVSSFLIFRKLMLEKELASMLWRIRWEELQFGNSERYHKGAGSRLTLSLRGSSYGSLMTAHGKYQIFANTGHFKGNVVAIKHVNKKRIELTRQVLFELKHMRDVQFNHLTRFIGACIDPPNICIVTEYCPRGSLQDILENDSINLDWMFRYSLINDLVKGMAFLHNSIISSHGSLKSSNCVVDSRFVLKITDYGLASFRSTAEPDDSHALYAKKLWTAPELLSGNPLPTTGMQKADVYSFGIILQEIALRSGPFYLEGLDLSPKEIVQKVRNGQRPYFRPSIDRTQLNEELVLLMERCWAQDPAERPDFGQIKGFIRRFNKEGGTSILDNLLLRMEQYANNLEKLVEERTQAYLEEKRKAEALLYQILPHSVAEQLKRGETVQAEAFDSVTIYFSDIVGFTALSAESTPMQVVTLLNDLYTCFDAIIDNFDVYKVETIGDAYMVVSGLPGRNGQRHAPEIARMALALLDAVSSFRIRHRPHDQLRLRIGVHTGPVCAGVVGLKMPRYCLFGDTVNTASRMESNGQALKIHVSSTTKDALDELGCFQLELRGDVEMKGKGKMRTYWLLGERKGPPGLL

Take `N=c1c[n+](N2CCOCC2)[n-]o1`: the result in assay [1], in [4] and in assay [5] was inactive. For the same compound, the Potency entry in assay [2], in assay [3] and in [6] was “inactive” in each case.
For the compound `Nc1cc(=O)[nH]c(N)n1`, the call in [1], in assay [4] and in assay [5] was inactive. Besides, the Potency entry in assay [2], in [3], in assay [6], in assay [7], in [8] and in [9] was “inactive” throughout. The Potency result in [10], in [11], in assay [12], in assay [13], in [14] and in assay [15] was “inactive” in each case. In addition, the Potency entry in assay [16] and in assay [17] was “inactive” each time.
Regarding `CC(CN1c2ccccc2Sc2ccccc21)N(C)C` (configuration not stated), the call in [1], in assay [4] and in assay [5] was inactive. The Potency entry in [2], in [3], in assay [6], in assay [8], in assay [9] and in assay [10] was “inactive” throughout. Moreover, the Potency entry in assay [11], in [12], in [15] and in [16] was “inactive” throughout.
As to `C[C@]12C[C@H](O)[C@H]3[C@@H](CCC4=CC(=O)CC[C@@]43C)[C@@H]1CC[C@@H]2C(=O)CO`, the outcome in assay [1], in assay [4], in [18] and in assay [5] was inactive. The Potency entry in assay [2], in [3], in assay [6], in assay [7], in [19] and in assay [8] was “inactive” throughout. In addition, the Potency result in [10], in assay [11], in [12], in assay [14], in assay [20] and in [15] was “inactive” throughout. Moreover, the Potency entry in assay [16] and in assay [17] was “inactive” each time.
For `C#CCN(C)Cc1ccccc1`, the result in assay [1], in assay [4], in assay [18] and in assay [5] was inactive. Moreover, the Potency entry in assay [2], in assay [3], in assay [6], in assay [7], in [19] and in assay [8] was “inactive” throughout. Further, the Potency entry in [10], in assay [11], in [12], in assay [13], in [14] and in assay [20] was “inactive” throughout. Also, the Potency result in assay [15], in assay [16] and in [17] was “inactive” throughout.
Turning to `CC(C)NC[C@H](O)c1ccc(O)c(O)c1`, the compound was called inactive in assay [1], in [4], in [18] and in assay [5]. For the same compound, the Potency entry in [2] and in assay [3] was “inactive” in each case.
Turning to `CC(C)(C)c1onc(OCP(=O)(O)O)c1CC(N)C(=O)O` (configuration not stated), the call in assay [1], in [4] and in assay [5] was inactive. Also, the Potency entry in assay [2], in [3] and in assay [6] was “inactive” each time.
Take `CN(C)CCCN1c2ccccc2CCc2ccccc21`: the compound was classed as inactive in assay [1], in [4], in assay [18] and in assay [5]. In addition, in [2], the Potency is 16.5 µM (active). In addition, the Potency result in assay [3], in [6], in assay [7], in assay [19], in [8] and in assay [11] was “inactive” throughout. The Potency result in assay [12], in [13], in assay [14], in assay [20], in [15] and in assay [16] was “inactive” in each case.
